Bioassay records deposited in PubChem BioAssay by National Center for Advancing Translational Sciences (NCATS).
DRD3 antagonist: antagonists of human D3 dopamine receptor; P35462; D3R cells, DiscoveRx beta-arrestin luminescence, antagonist mode; active compounds read low; max response, negative = inhibition, %; hit rate 2.5% among 360,000; AID 652054; in the data active means max response below about -50%; inconclusive means no clear call, values can overlap the other calls
Target sequence (P35462 whole entry, looked up): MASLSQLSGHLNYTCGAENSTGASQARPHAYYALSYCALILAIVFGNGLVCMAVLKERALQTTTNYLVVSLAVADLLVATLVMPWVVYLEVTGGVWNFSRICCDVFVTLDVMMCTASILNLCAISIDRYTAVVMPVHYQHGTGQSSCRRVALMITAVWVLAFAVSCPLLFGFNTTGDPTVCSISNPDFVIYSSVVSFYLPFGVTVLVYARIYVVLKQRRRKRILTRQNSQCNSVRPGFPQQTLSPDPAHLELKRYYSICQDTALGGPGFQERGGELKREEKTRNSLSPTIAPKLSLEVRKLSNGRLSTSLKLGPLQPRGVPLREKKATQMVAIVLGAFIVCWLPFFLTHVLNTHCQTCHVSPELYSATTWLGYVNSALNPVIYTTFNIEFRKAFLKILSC
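Cells expressing the human receptor were seeded at 1500 cells/well, incubated overnight at 37 degrees C in 5% CO2, then exposed to library compounds with dopamine controls for 90 minutes at 37 degrees C before luminescent detection.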
D1 agonist: agonists of human D1 dopamine receptor; hit rate 1% among 360,000; activation, % at 2 µM; HEK293 T-REx D1 cells, calcium flux, agonist mode; P21728; in the data active means activation above about 30%
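Tetracycline-induced HEK293 TREx D1 cells, force-coupled to calcium signalling, were dye-loaded with a no-wash calcium kit. Compound was pin-added after a 10 s baseline. Fluorescence was read kinetically at 1 cycle/s for 180 s, with calcium rises flagged as agonism.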
D1 PAM: human D1 dopamine receptor positive modulation | potentiation, % at 10 µM | hit rate 0.036% among 360,000 | P21728 | HEK293 TREx D1 cells, calcium flux, dopamine EC20 potentiation | AID 504651; in the data active means potentiation above about 30%
D1 antag: human D1 dopamine receptor antagonism | activity change, negative = inhibition, % at 10 µM | hit rate 3.2% among 360,000 | P21728 | AID 504652 | HEK293 TREx D1 cells, calcium flux, dopamine EC80; active compounds read low; in the data active means activity change below about -30%
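Allosteric or orthosteric antagonism assessed as attenuation of the calcium response to EC80 dopamine, added 180 s after compound, in induced HEK293 Trex D1 cells loaded with no-wash calcium dye.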
D3 ag: activates the human D3 dopamine receptor; D3R DiscoveRx beta-arrestin cells, luminescence, 90 min; max activation, %; hit rate 0.58% among 410,000; P35462; in the data active means max activation above about 30%
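Agonist-mode cell screen: cells plated at 1500/well and incubated overnight at 37 °C, then exposed to library compounds for 90 min at 37 °C. Detection reagent was added for 30–60 min at room temperature, and luminescence was read.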
Hits are given with their value; n = inactive; u = inconclusive; x = no result given; ! = repeats disagree. In the library only some 6% were active in any assay of this set; here they are far more common.

SMILES	DRD3 antagonist	D1 agonist	D1 PAM	D1 antag	D3 ag
O=C(O)CCc1ccc(-c2ccccc2)n1CC(=O)Nc1cccc(C(F)(F)F)c1	n	n	n	-65.3	n
O=C(CSc1n[nH]c(-c2ccncc2)n1)c1ccccc1	n	n	n	n	n
CCCCOc1ccc(C(=O)CCN2CCOCC2)cc1	u	n	n	-34.4	n
CCN1C(=O)C(CC(=O)Nc2ccc(OC)cc2)N(Cc2ccc(OC)c(OC)c2)C1=S (centres undefined)	n	n	n	n	n
CC1(C(=O)NS(=O)(=O)c2ccc3c(c2)CCO3)CCN1C(=O)C1(c2ccc(Cl)cc2)CC1 (centres undefined)	n	x	x	x	n
CCCOC(=O)c1ccc(NC(=O)c2cc(OC)c(OC)c(OC)c2Br)cc1	n	n	n	-36	n
CCCCNC(=S)Nc1ccc(-c2nc3ccc(C)cc3s2)cc1	n	n	n	-46.8	n
O=C1C2ON(c3ccccc3)C(c3cccnc3)C2C(=O)N1c1ccc(Cl)c(Cl)c1 (centres undefined)	n	n	n	n	46.9
O=C(NN1CCOCC1)c1cn(-c2ccccc2)nc1-c1cccs1	n	n	n	n	n
CN(C)c1ccc(P(=O)(CC(=O)N/N=C/c2ccc(C#N)cc2)OCCCl)cc1 (centres undefined)	-63	n	n	n	n
O=C(O)CCC(=O)Nc1cccc(-c2csc(-c3ccccc3)n2)c1	n	n	n	-34	n
NC(=O)c1ccc(NC(=O)COC(=O)/C=C/c2ccc3c(c2)OCO3)cc1	n	n	n	-41.3	n
CCN(CCNC(=O)C1CCN(Cc2nc(-c3ccc(Cl)cc3)oc2C)CC1)c1ccccc1	n	48.2	n	-44.8	n
COc1ccccc1C(=O)Nc1ccc(C(=O)N2CCCCC2)cc1	n	n	n	n	n
Cn1cc(CN2CCN(c3ncccn3)CC2)c(-c2cccc(Cl)c2)n1	n	n	n	n	n
Cc1cc(C)cc(OCc2nc(-c3cccnc3)no2)c1	n	n	n	-30.4	n
COc1ccc(CCNC(=O)c2c(C)oc3ncnc(N4CCOCC4)c23)c(OC)c1	x	n	n	n	n
COc1ccc(S(=O)(=O)Nc2ccc(NC(C)=O)cc2)cc1[N+](=O)[O-]	n	n	n	n	n
CC1(Cc2ccccc2Cl)C(=O)Nc2ccc(OC(F)(F)F)cc21 (centres undefined)	n	x	x	x	n
O=C(COc1ccc(S(=O)(=O)Nc2ccc(Cl)cc2)cc1)N1CCOCC1	n	31.1	n	n	n
COC(=O)c1cc(Nc2cc(C)c3c(O)cccc3n2)cc(C(=O)OC)c1	n	n	n	n	n
CSc1ncnc2c1ncn2CCCN1CCN(Cc2c(C)cc(C)cc2C)CC1	n	x	x	x	n
O=C1CCCC(=O)N1c1ccc(N2CCN(c3ccc([N+](=O)[O-])cc3)CC2)c([N+](=O)[O-])c1	x	n	n	n	x
CC(C)=CCC[C@](C)(O)C1CC[C@]2(C)C1[C@H](O)CC1[C@@]3(C)CC[C@H](O[C@@H]4O[C@H](CO)[C@@H](O)[C@H](O)[C@H]4O[C@@H]4O[C@H](CO)[C@@H](O)[C@H](O)[C@H]4O)C(C)(C)C3CC[C@]12C (some centres undefined)	-61.5	x	x	x	n
Cc1cc(C)n(-c2nc3ccccc3nc2Nc2cccc(C)c2C)n1	x	n	n	n	n
SMILES	DRD3 antagonist	D1 agonist	D1 PAM	D1 antag	D3 ag
Cc1ccc(C(=O)N2CCC(C(=O)NCc3cccnc3)CC2)cc1	n	n	n	n	n
CC1CCN(CCn2c(=S)[nH]c3cc4c(cc3c2=O)OCO4)CC1	u	n	n	n	n
Cc1ccc(C2=NO[C@@](CC(=O)O)(C(=O)Nc3ccc4c(c3)OCCO4)C2)cc1	n	n	n	n	95
CCOC(=O)C1CCN(Cc2ccc(C(=O)OC)cc2)CC1	-52.8	n	n	n	n
Cc1oc(-c2cccc(Cl)c2)nc1CN1CCC(C(=O)NC2CC2)CC1	n	n	n	n	n
CCCn1ncc(CN2CCC(C(=O)Nc3cccc(-c4cccc(F)c4)c3)CC2)c1C	n	n	n	n	n
COc1ccc(C(CCNCc2ccc(OC(C)C)cc2)C(C)C)cc1 (centres undefined)	n	31	n	n	n
Cc1c(NS(=O)(=O)c2ccc3c(c2)CCN3C(=O)C2CC2)c(=O)n(-c2ccccc2)n1C	n	n	n	-35.0	n
N#Cc1ccc(Cl)cc1NC(=O)COC(=O)[C@H](CCC(N)=O)NC(=O)c1ccc(F)cc1	n	n	n	-32	n
CC(C)Oc1ccc(C(=O)CCN2CCCCC2)cc1	-77.9	n	n	n	n
O=[N+]([O-])c1cc(Cl)cc(/C=N\Nc2ccccn2)c1O	-106	n	n	n	n
Cc1cccc(NC(=O)CSc2nc3c([nH]c4ccccc43)c(=O)n2C)c1	-70	n	n	n	n
O=C(Cc1ccc(NC(=O)N2CCCCc3ccccc32)cc1)NCc1ccccc1Br	x	n	n	n	n
N#CN=C(c1ccccc1)c1ccccc1	n	n	n	n	n
CCOC(=O)c1sc(N2C(=O)c3oc4ccc(F)cc4c(=O)c3C2c2ccc(O)cc2)nc1C (centres undefined)	x	n	n	n	n
COc1ccc(S(=O)(=O)N2CCOC23CCN(S(=O)(=O)c2c(C)cc(C)cc2C)CC3)cc1	n	n	n	n	n
Cc1ccccc1CNC(=O)C1CCCN(c2nnc(-n3c(C)ccc3C)s2)C1 (centres undefined)	x	n	n	n	n
CCN1CCN(c2ncc(C(=O)Nc3cc(Cl)c(OC)cc3OC)c3ccccc23)CC1	n	n	n	n	n
COc1cc(CCC(=O)OCC(=O)Nc2ccc(F)c(F)c2F)cc(OC)c1OC	n	n	n	n	n
O=C(CCN1CCN(Cc2ccccc2)CC1)Nc1cccc(Cl)c1	-59	n	n	n	n
Cc1nc(CS(=O)(=O)c2ccccn2)sc1C(=O)NNC(=O)c1ccccc1	n	n	n	-31.8	n
COCCC(=O)N1CCC(Oc2ccc(C(=O)NCCCC3CCCC3)cc2)CC1	n	n	n	n	n
O=S(=O)(NCCCCNS(=O)(=O)c1c(F)cccc1F)c1ccc2c(c1)OCCO2	x	n	n	-41!	x
Cc1ccc(OCc2ccc(-c3nc(C#N)c(NCc4ccccc4Cl)o3)o2)cc1	x	n	n	n	n
CC1CC(C)CN(C(=O)Cn2c(SCC(=O)N3CCc4ccccc4C3)nc3ccccc32)C1 (centres undefined)	n	n	n	-65.0	n
O=C(CS(=O)c1cccc(C(F)(F)F)c1)Nc1ccccc1Cl (centres undefined)	n	n	n	-47	n
CN1CCN(CCC(=O)N2c3ccccc3Sc3ccc(Cl)cc32)CC1	-50.9	n	n	n	n
O=C(COC(=O)c1ccc(Cl)nc1)NCc1ccc(F)cc1	-50.2	x	x	x	n
